The panel holds about 83,000 compounds, 20% with a hit somewhere; the sample as a whole holds those more often.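 Treatment: one concentration, 48 hours, 96-well format. Scoring: percent growth, with anything below 10 considered active.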 Values without a mark were called inactive. Active and inactive are the calls of the source.

What all share (assay): NCI-60 one-dose screen, 48 h (100 = growth as untreated, 0 = no growth, -100 = all killed)
Assay [1] concerns HCT-15 colon. To be noted: 10 µM unless noted.
Assay [2] deals with HT29 colon. To be noted: 10 µM unless noted.
Assay [3] concerns SNB-75 CNS. To be noted: 10 µM unless noted.
For assay [4], the system named is SNB-19 CNS. To be noted: 10 µM unless noted.
Assay [5] relates to U251 CNS. To be noted: 10 µM unless noted.
In assay [6] the test system is PC-3 prostate. To be noted: 10 µM unless noted.
Assay [7] deals with SK-MEL-5 melanoma. To be noted: 10 µM unless noted.
In assay [8] the test system is UACC-62 melanoma. To be noted: 10 µM unless noted.
Assay [9] has as its system LOX IMVI melanoma. To be noted: 10 µM unless noted.
Assay [10] deals with SK-MEL-28 melanoma. To be noted: 10 µM unless noted.
Assay [11] deals with SK-MEL-2 melanoma. To be noted: 10 µM unless noted.
Assay [12] has as its system EKVX NSCLC. To be noted: 10 µM unless noted.
Assay [13] concerns UO-31 renal. To be noted: 10 µM unless noted.
Assay [14] relates to ACHN renal. To be noted: 10 µM unless noted.
Assay [15] concerns CAKI-1 renal. To be noted: 10 µM.
The subject of assay [16] is CCRF-CEM leukemia. To be noted: 10 µM unless noted.
Assay [17] concerns SN12C renal. To be noted: 10 µM unless noted.
Assay [18] relates to A498 renal. To be noted: 10 µM unless noted.
Assay [19] has as its system MOLT-4 leukemia. To be noted: 10 µM unless noted.
Assay [20] concerns TK-10 renal. To be noted: 10 µM unless noted.

For the compound `CCOC(=O)/C=c1\sc2n(c1=O)C1C(NN=2)N(CC)C(=O)N1CC` (stereo not given), the growth was 31% in [1]; 26.4% in assay [2]; 52.2% in assay [3]; 54.2% in [4]; 68.9% in [5]; 55.7% in [6]. Also, the growth was 54% in assay [7]; 39% in [8]; 53.5% in [9]; 71.9% in [10]; 76.7% in [11]; 81.9% in assay [12]. For the same compound, the growth in assay [13] is 56.2%; in [14] it was 44.5%; in assay [15], 51.3%; in [16], 53.4%.
Consider `CC(C)=CCc1c2c(c(O)c3c1O[C@]14C(=C[C@@H]5C[C@H]1C(C)(C)O[C@@]4(C/C=C(/C)C(=O)O)C5=O)C3=O)CC(O)C(C)(C)O2` (stereo not given in full), for which the growth in [1] was -41.6% (active); in [2], -8.66% (active); in assay [3] it was -25.7% (active); in [4] it was 22.6%; in [5], -72.4% (active); in [6], 7.46% (active). Besides, the growth is -96.6% (active) in assay [7]; -26.1% (active) in assay [8]; -95.4% (active) in [9]; -13.7% (active) in assay [10]; -71.3% (active) in [11]; -32.5% (active) in assay [12]. For the same compound, the growth was 12.9% in [17]; -57.1% (active) in assay [13]; -11% (active) in assay [14]; -75.6% (active) in [18]; 5.72% (active) in assay [16]; -7.09% (active) in assay [19].
For the compound `Cn1c2ccc(Br)cc2c2c3c(c4c5cc(F)ccc5oc4c21)C(=O)N(O)C3=O`, the growth in assay [1] is 89.2%; in [2], 101%; in [3], 70%; in assay [4], 74.3%; in assay [5], 79.8%; in assay [6] it was 68%. Besides, the growth in assay [7] is 90.3%; in [8], 80.2%; in assay [9], 61.9%; in assay [10], 112%; in assay [11], 110%; in assay [12] it was 90.1%. Besides, the growth in [13] was 75.4%; in assay [20], 142%; in assay [14] it was 78%; in [15], 69.2%; in assay [16], 14.7%; in assay [19], 43%.
Regarding `CC[C@H](C)[C@H]1NC(=O)[C@@H]([C@H](O)C(C)C)NC(=O)[C@@H](C)N(C)C(=O)[C@H](C)N(C)C(=O)[C@H](CC(C)C)NC(=O)[C@H](CC(C)C)N(C)C(=O)[C@H](C)N(C)C1=O`, the growth in [1] was 1.74% (active); in assay [2], 3.09% (active); in assay [3], 11.2%; in assay [4] it was 5.15% (active); in assay [5], 1.21% (active); in assay [6] it was 5.5% (active). Moreover, the growth in assay [7] is -12.4% (active); in [8], -3.83% (active); in assay [9], -1.35% (active); in assay [10], -9.11% (active); in [11], -27% (active); in [12], -4.22% (active). In addition, the growth in assay [17] was 2.49% (active); in [13], 5.19% (active); in assay [14], 5.95% (active); in assay [18], 5.77% (active); in [16], 4.88% (active); in assay [19], 1.68% (active).
Turning to `O=C1c2cc(Br)ccc2-n2c1nc1cc(Br)ccc1c2=O`, the growth in assay [1] was 64.8%; in assay [2], 74.3%; in assay [3] it was 68.3%; in [4] it was 84.6%; in assay [5], 91.9%; in assay [6], 60.9%. Further, the growth is 60.6% in [7]; 85.7% in assay [8]; 63.9% in assay [9]; 88.9% in assay [10]; 73.4% in [11]; 59.5% in assay [12]. Moreover, the growth was 62.6% in assay [13]; 79% in [14]; 78.7% in assay [15]; 125% in assay [18]; 71.9% in assay [16]; 67.7% in [19].
On to `O=C(Nc1cccc(-c2nc(-c3ccc(NC(=O)c4cccs4)cc3Cl)no2)c1)Nc1ccc(NC(=O)C2CC2)c(C(F)(F)F)c1`, for which the growth was 0.554% (active) in [1]; -11.2% (active) in [2]; -66.4% (active) in [3]; -17.7% (active) in assay [4]; -49.7% (active) in [5]; -56.3% (active) in [6]. Besides, the growth in assay [7] was -90.7% (active); in assay [8], -73.8% (active); in [9], -87.1% (active); in assay [10] it was -83.3% (active); in [11] it was -50.2% (active); in [12], -34.2% (active). The growth in assay [13] is -23.6% (active); in assay [20] it was -28.2% (active); in assay [14], 0.236% (active); in assay [15], -67.7% (active); in assay [18], -89% (active); in assay [16], 6.43% (active). Besides, in [19], the growth is -4.78% (active).
As for `CC(C)C[C@H]1C(=O)O[C@H](C(C)C)C(=O)N(C)[C@@H](C(C)C)C(=O)O[C@H](C(C)C)C(=O)N(C)[C@@H](C(C)C)C(=O)O[C@H](C(C)C)C(=O)N1C`, the growth in [1] was 16.6%; in assay [2], 8.39% (active); in [3], 7.5% (active); in assay [4] it was 22.4%; in assay [5] it was 14.1%; in assay [6], 14.5%. In addition, the growth in assay [7] is -32% (active); in assay [8] it was 9.49% (active); in assay [9], 9.57% (active); in assay [10], 38.2%; in assay [11], -17.8% (active); in assay [12] it was 22.6%. For the same compound, the growth in assay [17] is 8.19% (active); in assay [13] it was -9.26% (active); in assay [20], 11.9%; in assay [14], 10%; in assay [18], -6.04% (active); in assay [16] it was 11.3%. In addition, the growth in assay [19] was 0.456% (active).
On to `CC[C@@](C)(NC(=O)C(C)(C)NC(=O)[C@@H](NC(=O)[C@@H]1CCCN1C(=O)C(C)(C)NC(=O)[C@H](CC(C)C)NC(=O)CNC(=O)C(C)(C)NC(=O)[C@@H](NC(=O)C(C)(C)NC(=O)[C@H](CCC(N)=O)NC(=O)[C@H](C)NC(=O)C(C)(C)NC(=O)[C@H](C)NC(=O)C(C)(C)NC(=O)[C@@H]1CCCN1C(=O)C(C)(C)NC(C)=O)C(C)C)C(C)C)C(=O)N[C@@H](CCC(N)=O)C(=O)N[C@@H](CCC(N)=O)C(=O)N[C@H](CO)Cc1ccccc1`, for which the growth in assay [1] is 98% [4.25 µM]; in [2], 17.4% [4.25 µM]; in assay [3], 3.47% [4.25 µM] (active); in [4], 21% [4.25 µM]; in assay [5], 33.1% [4.25 µM]; in assay [6] it was 16.2% [4.25 µM]. Further, the growth in [7] is -39.8% [4.25 µM] (active); in assay [8], 47.5% [4.25 µM]; in [9], 4.55% [4.25 µM] (active); in assay [10], 27.5% [4.25 µM]; in assay [11], -9.91% [4.25 µM] (active); in assay [12], 71.6% [4.25 µM]. Further, the growth was 12.8% [4.25 µM] in assay [17]; 89.5% [4.25 µM] in [13]; 90% [4.25 µM] in assay [20]; 107% [4.25 µM] in assay [14]; 54.9% [4.25 µM] in assay [18]; 35.6% [4.25 µM] in [16]. In addition, in assay [19], the growth was 8.53% [4.25 µM] (active).

The values are drawn from PubChem BioAssay (NCI).
